Experimental data reported in PubChem BioAssay AID504332 (National Center for Advancing Translational Sciences (NCATS), 2011).
Values joined by “and” are separate entries in the source; they are usually repeats but may differ in a detail not shown here. Identical values can stand only once. The campaign covered roughly 350,000 compounds. About 31,000 (8.9%) were called active. Inconclusive results (about 15%) are left out. The sample holds actives, similar compounds and a random draw of the others, so the mix is not that of the screen. Some compounds were tested as several samples or in several runs, with calls that do not always agree. Values without a mark were called inactive. Calls come from the whole dose curve; as a rule, active = well fitted inhibition curve with a large enough effect; inconclusive = small, poorly fitted or top-dose-only effect; inactive = no such curve, though single readings can be large or run the other way.

Molecular target: Histone-lysine N-methyltransferase EHMT2 (Homo sapiens) (UniProt Q96KQ7)
Test: qHTS Assay for Inhibitors of Histone Lysine Methyltransferase G9a; note: nearly all actives have a fitted effect of over 75% in size
Conditions: G9a H3K9 monomethylation, AlphaScreen, 2 h; series mostly up to 59 µM; activity, negative = inhibition: at the top concentration
Summary of the method: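 Methyltransferase reactions run at room temperature for 2 h (20 nM enzyme, 500 nM biotin-H3K9 peptide, 20 uM SAM) after a 15 min compound preincubation; product detected by AlphaScreen beads and anti-H3K9me1 antibody.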
% is set by controls: 0 for no effect and ±100 for the full control effect; potency is the fitted concentration of half-maximal effect.

Histone-lysine N-methyltransferase EHMT2 (Homo sapiens), sequence (Q96KQ7 913-1193 limits assumed): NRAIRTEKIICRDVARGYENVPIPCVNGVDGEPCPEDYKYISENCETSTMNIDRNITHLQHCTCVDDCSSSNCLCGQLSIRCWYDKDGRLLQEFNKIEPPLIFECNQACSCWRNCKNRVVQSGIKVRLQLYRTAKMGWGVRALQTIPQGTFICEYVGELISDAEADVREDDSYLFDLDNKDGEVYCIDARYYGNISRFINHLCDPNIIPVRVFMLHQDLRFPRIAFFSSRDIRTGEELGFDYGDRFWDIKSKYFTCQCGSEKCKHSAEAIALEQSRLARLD

| Compound | activity, negative = inhibition | Potency |
| --- | --- | --- |
| COc1ccc(-n2c(SCC(N)=O)nc3c(oc4ccccc43)c2=O)cc1 | -2.44% |  |
| Cc1c(C(=O)N(C)C)sc2c1c(=O)n(-c1ccc(F)cc1)c(=O)n2CC(=O)N(C)c1ccccc1 | 1.6% |  |
| CCOc1cc(CNC(=O)c2sc3ncnc(N(C)C4CCCCC4)c3c2C)ccc1OC | -2.1% |  |
| CCCCn1c(N)c(N(CCOC)C(=O)c2cccc(OCc3ccccc3)c2)c(=O)[nH]c1=O | -27.6% [at 102 µM] |  |
| COc1ccccc1N(C(=O)Cn1nnc2ccccc21)C(C(=O)NCc1ccco1)c1ccc(C)o1 (stereo not given) |  | 50.1 µM (active) |
| COc1ccc(C2=NC3(CCCCC3)N(CC(=O)Nc3ccc(C(C)C)cc3)C2=O)cc1 | 1.04% |  |
| COC(=O)c1nc(NC(=O)c2ccccc2)n[nH]1 | -8.15% [at 12.7 µM] |  |
| Cc1cc(-c2n[nH]c(=S)n2/N=C/c2ccco2)n[nH]1 | -104% [at 12.7 µM] |  |
| CCCCNC(=O)Cn1nc(C)c(S(=O)(=O)N2CCOCC2)c1C | 8.75% [at 12.7 µM] |  |
| O=C(CCC(=O)N1CC2CCCN2c2ccccc21)NCc1ccccc1Cl (stereo not given) | -28.5% |  |
| Cc1cccc(Nc2nc(C)nc(N)c2S(=O)(=O)c2ccccc2)c1 | 4.77% |  |
| Cc1nn(-c2ccc(N3CCCCC3)nn2)c(C)c1CCC(=O)NCc1ccc(F)cc1 | 0.738% |  |
| S=c1[nH]nc(-c2cccs2)n1/N=C/c1cccs1 |  | 1.26 µM (active) |
| Cc1nc2ccc(NC(=O)N3CCC(c4ccccc4)C3)cc2nc1C (stereo not given) | 12.3% [at 12.7 µM] |  |
| Cc1cccc(N2CCN(C(=O)c3cc4c(=O)oc5ccccc5c4s3)CC2C)c1 (stereo not given) | -6.57% |  |
| CCOC(=O)C1=C(c2ccc(OC)cc2)C(=O)c2ccccc2C1=O |  | 31.6 µM (active) |
| COc1cc(C(=O)Nc2ccc(OCc3cc(=O)n4cc(C)sc4n3)cc2)cc(OC)c1OC | -3.43% |  |
| CCN(CC)S(=O)(=O)c1ccc(N2CCCC2)c(NS(=O)(=O)c2cccs2)c1 |  | 28.2 µM (active) |
| O=C1CC(c2ccccc2)CC(O)=C1C=NCCN1CCOCC1 (stereo not given) |  | 12.6 µM (active) |
| Cc1ccc2cccc(NC(=O)C(C)Oc3ccc(C)c(C)c3)c2n1 (stereo not given) | 0.0636% |  |

| Compound | activity, negative = inhibition | Potency |
| --- | --- | --- |
| Cc1ccc(CN2CC(C(=O)NNC(=O)Cn3ccc(C(F)(F)F)n3)CC2=O)cc1 (stereo not given) | -2.67% [at 12.7 µM] |  |
| COc1cccc(C(=O)N2CCC(n3nccc3NC(=O)C3CCOC3)CC2)c1 (stereo not given) | -5.15% [at 0.501 µM] |  |
| CCS(=O)(=O)C1=NSC2=NC(=O)/C(=C\c3cc(C)n(-c4cccc(OC)c4)c3C)C(=N)N21 | 8.92% |  |
| CC1CN(C(=O)COC(=O)c2cccc(NS(=O)(=O)c3ccccc3)c2)CC(C)O1 (stereo not given) | 3.95% [at 0.501 µM] |  |
| Cc1cccc(C(=O)N2CCc3cc(CNC(=O)Cc4ccc(F)cc4)ccc32)c1 | -0.833% |  |
| NC(=O)c1c(Nc2nc3c(F)cccc3s2)sc2c1CCCC2 |  | 2.82 µM (active) |
| O=C(Cc1ccc(S(=O)(=O)N2CCOCC2)s1)N1CCN(c2ccc(C(F)(F)F)cc2[N+](=O)[O-])CC1 | 5.52% [at 0.501 µM] |  |
| CCOc1ccc(NC(=O)Nc2cc(C)ccc2OC)cc1 | 28.6% |  |
| CCCCc1ccc(NC(=O)CN2C(=O)NC(Cc3ccccc3)C2=O)cc1 (stereo not given) | 4% [at 102 µM] |  |
| CCc1nn(CC(=O)NCC(C)c2ccccc2)c(=O)c2cc3occc3n12 (stereo not given) | 10.3% |  |
| Cc1nn(CC(=O)Nc2nc3ccccc3s2)c(C)c1[N+](=O)[O-] | 11.1% [at 0.501 µM] |  |
| CS(=O)(=O)c1ccc(-c2nnn(CC(=O)Nc3ccc4c(c3)OCCO4)n2)cc1 | -35.3% [at 102 µM] |  |
| COc1ccccc1CCC(=O)OCC(=O)N1CCN(S(=O)(=O)c2ccc(C)cc2C)CC1 | 3.44% [at 102 µM] |  |
| CCOC(=O)C(Cc1ccc(N)cc1)N1C(=O)c2ccccc2C1=O (stereo not given) |  | 50.1 µM (active) |
| CCc1noc(C)c1C(=O)Nc1nc(-c2ccccc2)cs1 | -39.9% [at 102 µM] |  |
| CC(=O)NC(c1cccs1)c1cc(Br)c2cccnc2c1O (stereo not given) | 7.81% [at 12.7 µM] |  |
| CN(Cc1ccccc1)c1ncnc2onc(-c3ccc(F)cc3)c12 | 6.18% |  |
| Cc1n[nH]c(=O)nc1N/N=C/c1cccs1 | 16.1% [at 102 µM] |  |
| O=[N+]([O-])c1ccc(N/N=C2/CCCCC2c2ccccn2)c([N+](=O)[O-])c1 (stereo not given) |  | 10 µM (active) |
| O=S(=O)(NCCS(=O)(=O)N1CCN(c2ccccc2)CC1)c1ccc(F)cc1 | -3.65% [at 102 µM] |  |

| Compound | activity, negative = inhibition | Potency |
| --- | --- | --- |
| Cc1ccc(Cl)cc1-c1ccc(/C=N/n2cnnc2)o1 | 14.3% |  |
| CCOC(=O)c1c(CNCc2ccccc2F)c2sc(C)cc2n1C | 12% [at 12.7 µM] |  |
| Cc1ccc(NC(=O)c2oc3ccc(S(=O)(=O)N4CCCCC4)cc3c2C)cc1Cl | 0.299% |  |
| CCN(CC)S(=O)(=O)c1ccc2[nH]c(=O)cc(C(=O)N(C)C3CCS(=O)(=O)C3)c2c1 (stereo not given) | -11.9% |  |
| COc1ccccc1N1CCN(c2ncnc3onc(-c4cccc(Cl)c4)c23)CC1 | 5.72% |  |
| O=C1Nc2ccc(Br)cc2/C1=N/N=C/C1=C(N2CCOCC2)C(=C\c2ccccc2)/CC1 |  | 12.6 µM (active) |
| CCCNC(=O)c1onc(CSc2ccc(F)cc2)c1C(=O)NC(C)C | 20% [at 2.33 µM] |  |
| Cc1ccc(OCc2n[nH]c(=S)n2-c2ccccc2)cc1 |  | 1.58 µM (active) |
| COc1ccc(OC)c(NC(=O)C2CCN(S(=O)(=O)c3ccc(C)cc3)CC2)c1 | -3.4% |  |
| CC1CC(C)CN(CCOc2cccc3ccccc23)C1 (stereo not given) | 17.4% [at 2.33 µM] |  |
| CCN(CC)CCCC(C)Nc1ccnc2cc(Cl)ccc12 (stereo not given) | -36.5% [at 2.33 µM] and 28.9% [at 12.7 µM] | 25.1 µM (active) |
| Cc1cccc(C2c3[nH]c4ccccc4c3CCN2C(=O)c2cc(-c3cccn3C)n[nH]2)n1 (stereo not given) |  | 28.2 µM (active) |
| CCCCOc1ccc(Cn2c(=O)oc3ccc(C)cc32)cc1OC | 72.1% |  |
| CCN1C(=NCCc2cccnc2)N[C@@H](c2ccccc2)C(C(=O)OC)=C1C |  | 44.7 µM (active) |
| COc1cccc2c1cc1c(=O)n(CC(=O)N3CCN(c4cccc(Cl)c4)CC3)nc(C)n12 | 0.803% |  |
| Cc1ccccc1-c1nc(CS(=O)(=O)CC(=O)Nc2cc(Cl)cc(Cl)c2)c(C)o1 | -2.38% |  |
| CC(NC(=O)c1cccc(S(=O)(=O)N2CCc3ccccc3C2)c1)c1ccco1 (stereo not given) | 5.8% |  |
| CCOC(=O)N1CCN(S(=O)(=O)c2ccc3c(c2)C(C)C(=O)N3)CC1 (stereo not given) | 14.1% [at 12.7 µM] |  |
| COc1ccc(CNC(=O)c2ccc3c(c2)nc2n3CCOC2)c(OC)c1 | 1.96% |  |
